Bioassay records (PubChem BioAssay)
Only some compounds are listed: those with a hit (about 7.3% of all), similar ones and a draw of the others.
Gal4-VP16 FLuc: VP16 counterscreen qHTS for inhibitors of ROR gamma transcriptional activity; Potency, µM (highest dose often 53.6 µM), without a hit: at the highest dose activity, negative = inhibition, hits mostly inhibitors; AID 2546, 2010; Drosophila S2 Gal4-VP16 UAS-luciferase, luminescence, 20 h; 3.5% of 310,000 active;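 also: Gal4-VP16 expression switched on by copper sulfate through the metallothionein promoter; nearly all actives have a fitted effect of over 50% in size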
Tau ThT inhib: qHTS for Inhibitors of Tau Fibril Formation, Thioflavin T Binding; recombinant tau K18 P301L, heparin-induced fibrillization, ThT fluorescence; Potency, µM (titrated, usually from 57.4 µM), for the others: at the top dose activity, negative = inhibition, usual class: inhibitors; 2.1% of 270,000 active; AID 1460, 2008; also: nearly all actives have a fitted effect of over 55% in size
Target sequence (P10636 561-689 P618L limits assumed): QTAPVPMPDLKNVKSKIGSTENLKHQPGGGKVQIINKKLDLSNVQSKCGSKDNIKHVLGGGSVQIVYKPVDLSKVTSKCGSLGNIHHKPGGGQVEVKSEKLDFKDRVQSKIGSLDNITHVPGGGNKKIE
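K18 P301L tau (15 uM + 0.24 uM Alexa 594-tagged), heparin 20 uM, NaOAc pH 7, 6 h 37 C; ThT 30 uM, 1 h RT, ex 450/em 510 nm.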
Tau fibril FP: qHTS for Inhibitors of Tau Fibril Formation, Fluorescence Polarization; Microtubule-associated protein tau (Homo sapiens), P10636; K18 P301L tau heparin fibrillization, Alexa594 FP, 6 h; Potency, µM (doses to about 57.7 µM), without a hit: at the top dose activity, negative = inhibition, actives largely listed as inhibitors; 0.39% of 280,000 active; AID 1468, 2008; also: nearly all actives have a fitted effect of over 55% in size
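Human tau K18 […] P301L fragment, 15 uM unlabeled plus 0.24 uM Alexa 594-labeled tau (final), with compound and 20 uM heparin in 100 mM sodium acetate pH 7; 6 hr at 37 C, then Alexa 594 FP read.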
RORg inh: qHTS for inhibitors of ROR gamma transcriptional activity; 5.4% of 310,000 active; Nuclear receptor ROR-gamma (Mus musculus), P51450; Potency, µM (titrated, usually from 53.6 µM), without a hit: at the highest dose activity change, negative = inhibition, actives largely listed as inhibitors; Drosophila S2 Gal4-RORgamma UAS-luciferase reporter, 20 h; also: nearly all actives have a fitted effect of over 60% in size
Target sequence (P51450 whole entry, looked up, the tested form may be a part): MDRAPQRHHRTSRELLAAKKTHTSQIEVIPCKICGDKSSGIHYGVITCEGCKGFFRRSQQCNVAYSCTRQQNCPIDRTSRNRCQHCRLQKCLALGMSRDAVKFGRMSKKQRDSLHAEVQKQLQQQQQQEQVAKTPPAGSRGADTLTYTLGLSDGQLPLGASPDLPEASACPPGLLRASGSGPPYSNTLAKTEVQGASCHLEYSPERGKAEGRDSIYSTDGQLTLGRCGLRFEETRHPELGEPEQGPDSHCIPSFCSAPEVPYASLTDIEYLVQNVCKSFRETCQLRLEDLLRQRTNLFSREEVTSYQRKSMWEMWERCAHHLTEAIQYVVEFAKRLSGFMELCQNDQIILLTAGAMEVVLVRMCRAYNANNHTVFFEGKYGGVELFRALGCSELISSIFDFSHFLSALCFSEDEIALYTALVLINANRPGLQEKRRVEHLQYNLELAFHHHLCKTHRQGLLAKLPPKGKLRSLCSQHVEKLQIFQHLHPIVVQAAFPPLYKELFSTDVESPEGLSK
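Schneider cells (Drosophila), stable Gal4 DBD–ROR gamma + UAS-luc; 1 hr cmpd preincubation; Cu2+ induction 700 uM final; 20 hr ambient; luminescence.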
Tau fluor counter: Counterscreen qHTS for Inhibitors of Tau Fibril Formation, Fluorescence Polarization; tau K18 P301L (four-repeat tau fragment) Alexa594 fluorescence, heparin fibrillization; Potency, µM (highest dose often 57.7 µM), without a hit: at the top dose activity change, negative = decrease; 0.93% of 280,000 active; also: nearly all actives have a fitted effect of over 55% in size
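Human K18 P301L tau (15 uM unlabeled plus 0.24 uM Alexa 594-labeled, final) in 100 mM sodium acetate pH 7 was mixed with compound and 20 uM heparin and incubated 6 hr at 37 C.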
The depositor's hits bear a star; ? = inconclusive; · = no result given; [ ] = dose if it differs, or a comment. Calls follow the shape of the dose curve; as a rule, active = well fitted curve in the direction sought with a large enough effect; inconclusive = small, poorly fitted or top-dose-only effect, or another doubt; inactive = no such curve, though single readings can be large; an effect the other way counts as inactive or inconclusive. % is scaled to controls: 0 for no effect and ±100 for the full control effect; potency is read from the fitted curve at half-maximal effect.

SMILES	Gal4-VP16 FLuc	Tau ThT inhib	Tau fibril FP	RORg inh	Tau fluor counter
NC(=S)N/N=C/c1ccccc1OCc1cccc(Cl)c1	4µM*	-7%	-8%	0.79µM*	-29%
Cc1onc(-c2ccccc2)c1C(=O)N/N=C/c1c[nH]c2ccccc12	7.1µM*	-17%	?	2.8µM*	?
COc1ccccc1CNC(=O)C1CCN(S(=O)(=O)c2ccc3[nH]c(=O)ccc3c2)CC1	·	4%	9%	·	1%
COc1ccc(/C=N/NC(=O)c2cccnc2)c2ccccc12	-19%	·	·	1.3µM*	·
Cc1ccc2nc3sc(C(=O)N4CCOCC4)c(N)c3cc2c1	?	-17%	5%	?	-11%
CC(C)C[C@H](NC(=O)CNC(=O)[C@H](C)NC(=O)[C@H](CC(C)C)NC(=O)[C@H](CCCNC(=N)N)NC(=O)[C@H](Cc1cnc[nH]1)NC(=O)[C@@H](NC(=O)[C@@H](NC(=O)[C@@H]1CSSC[C@H](NC(=O)[C@@H](N)CO)C(=O)N[C@@H](CC(N)=O)C(=O)N[C@@H]([C@@H](C)O)C(=O)N[C@@H](C)C(=O)N[C@@H]([C@@H](C)O)C(=O)N1)C(C)C)[C@@H](C)O)C(=O)N[C@@H](CC(C)C)C(=O)N[C@@H](CO)C(=O)N[C@@H](CCCNC(=N)N)C(=O)N[C@@H](CO)C(=O)NCC(=O)NCC(=O)N[C@H](C(=O)N[C@H](C(=O)N[C@@H](CCCCN)C(=O)N[C@@H](CC(=O)O)C(=O)N[C@@H](CC(N)=O)C(=O)N[C@@H](Cc1ccccc1)C(=O)N[C@H](C(=O)N1CCC[C@H]1C(=O)N[C@H](C(=O)N[C@@H](CC(N)=O)C(=O)N[C@H](C(=O)NCC(=O)N[C@@H](CO)C(=O)N[C@@H](CCCCN)C(=O)N[C@@H](C)C(=O)N[C@@H](Cc1ccccc1)C(N)=O)C(C)C)[C@@H](C)O)C(C)C)C(C)C)C(C)C	-2%	·	·	15%	·
COc1ccc(-c2cc3nc(-c4ccc(Br)cc4)cc(C(F)(F)F)n3n2)cc1	·	-1%	-8%	·	2%
Cc1ccc(C)c(O)c1	-4%	·	·	4%	·
Oc1ccc(-c2nc3ncccn3c2Nc2ccc3c(c2)OCO3)cc1	21%	?	9%	20%	?
O=C(CSc1nnc(-c2ccco2)c(-c2ccco2)n1)c1ccccc1	9%	10%	-7%	-8%	8%[2.34 µM]
Fc1cccc(NC(=S)NCc2ccc(Cl)cc2)c1	18µM*	7%	-13%	6.3µM*	-26%
Cc1cc(C(=O)CN2C(=O)C(=O)N(Cc3ccccc3)C2=O)c(C)n1-c1ccccc1F	4%	-10%	6%	?	-15%
O=C(O)COc1ccccc1/C=N/n1c(C2CCCCC2)n[nH]c1=S	-8%	·	·	-31%	·
CCOC(=O)c1c(CN2CCN(C)CC2)n(C)c2cc(Br)c(OC)cc12	-2%	-2%	5%	?	3%
COc1ccc(C(=O)N/N=C/c2ccc(N3CCOCC3)o2)cc1OC	7%	?	0%	?	-10%
Nc1ncnc2nc(SCC(=O)Nc3cccc(C(F)(F)F)c3)[nH]c12	7%	·	·	6%	·
Cc1cc(C)n(Cc2n[nH]c(=S)n2Cc2ccccc2)n1	?	-2%	1%	11µM*	3%
COc1ccccc1CNc1ncnc2ccc(-c3ccccc3OC)cc12	22µM*	·	·	?	·
Cc1cccc(N2CCN(C(=O)C3CCN(c4ncnc5c4nc4n5CCCCC4)CC3)CC2)c1C	8.9µM*	?	5%	?	4%
O=c1c2ccccc2nnn1CSc1nc2ccccc2c(=O)n1Cc1ccco1	?	-1%	0%	2.5µM*	-4%
Nc1nc2n(n1)C(c1cccs1)CC(c1ccc(F)cc1)N2 (configuration not stated)	-2%	-16%	0%	-4%	-9%
Cc1ccc2[nH]cc(C(c3ccccc3)c3ccc(Cl)s3)c2c1 (configuration not stated)	·	?	?	·	7.9µM*[quencher]
CCC(C)NC(=S)Nc1ccc(C(=O)OC)cc1 (configuration not stated)	?	-4%	-2%	7.1µM*	-13%
O=C(C1CCN(S(=O)(=O)Cc2ccccc2)CC1)N1CCN(c2cccc(Cl)c2)CC1	·	10%	11%	·	8%
CCOc1cc(/C=N/Nc2nncc(-c3ccccc3)n2)ccc1O	5%	?	2%	-7%	?
SMILES	Gal4-VP16 FLuc	Tau ThT inhib	Tau fibril FP	RORg inh	Tau fluor counter
Cc1ccc(CNC(=O)COc2ccc(C)nc2[N+](=O)[O-])cc1	0%	-3%	-5%	40%	-4%
CCOC(=O)c1cccc(NC(=S)NC(=O)c2cccnc2)c1	?	·	·	13µM*	·
Cc1onc(-c2c(F)cccc2Cl)c1C(=O)NC(=S)NCc1cccnc1	?	5%	-6%	16µM*	-2%
CC(C)(C)c1ccc(N2C[C@@H](COc3ccc(C(=O)O)cc3)CC2=O)cc1	-7%	·	·	0%	·
Cc1ccc(-c2nc3ccccc3s2)cc1NC(=S)NC(=O)/C=C/c1ccco1	10µM*	?	-15%	4µM*	-18%
C#CCSc1cc(C(F)(F)F)nc(-c2ccccn2)n1	-6%	-6%	-3%	10µM*	2%
COCCn1c(C)cc(C(=O)CSc2nc3ccccc3o2)c1C	?	-6%	1%	-7%	-11%
CC(Cl)C(=O)Nc1cc(C(F)(F)F)ccc1N1CCOCC1 (configuration not stated)	4%	-1%	-5%	10%	-8%
Cc1cccc(NC(=O)NC2CCCCCCC2)c1C	-8%	·	·	-6%	·
COc1ccc(OC)c(C2C(C#N)=C(N)N(N(C)C)C3=C2C(=O)CCC3)c1 (configuration not stated)	13%	·	·	-1%	·
Cn1c(=O)c([N+](=O)[O-])c(Cl)c2ccccc21	13µM*	?	7%	10µM*	-12%
CCCCCCCC[n+]1c(C)n(-c2ccccc2)c2ccc(NC(C)=O)cc21	?	-7%	7%	1%	0%
Cc1ccc(NC(=S)NCc2ccc3c(c2)cc(C)n3C)c(C)c1	13µM*	-13%	7%	1µM*	?
COc1ccccc1N/C(N)=N/c1nc(CSc2ccc(C)cc2)cc(=O)[nH]1	7.9µM*	6%	-13%	-32%	-13%
CN(c1ccccc1)c1ncnc2c1cnn2C	·	-2%	-7%	·	-2%
C/C(=N\NC(=O)c1ccc(O)cc1)c1ccc2c(c1)Nc1ccccc1S2	?	4.5µM*	-8%	?	11µM*[quencher]
CC1CCN(c2nc(CN3CCCCC3)nc3scc(-c4ccccc4)c23)CC1	22µM*	-4%	2%	10µM*	14%
CC1(C)SC(=S)N(/N=C/c2ccccc2O)C1N(O)C(=O)Nc1ccccc1 (configuration not stated)	?	?	?	18µM*	?
Cc1cccc(N/C(N)=N/c2nc(C)c(Cc3ccccc3)c(=O)[nH]2)c1	-16%	-4%	-6%	-2%	-1%
CC(c1ccc(F)cc1)n1c(-c2cccs2)n[nH]c1=S (configuration not stated)	10µM*	-5%	-3%	2.8µM*	-8%
COc1cc(/C=C2\SC(=S)N(NC(=O)c3ccc(O)c(OC)c3)C2=O)ccc1O	?	·	·	7.1µM*	·
Cc1ccc2[nH]c(C(=O)NN=C3CCCCC3)c(-c3ccccc3)c2c1	10µM*	?	-3%	5µM*	?
CC1CCCCC1NC(=S)NC(=O)c1cccs1 (configuration not stated)	13µM*	-4%	-4%	1.6µM*	-18%
